# High-throughput results as filed in PubChem BioAssay.
# CYP2C9 act: activators of human CYP2C9; recombinant CYP2C9, luciferin-H conversion, luminescence; hits give high values; factor 1 = untreated enzyme, 0 = blocked; P11712; 96,000 compounds, 1.4% hits; activation factor at 5 µM;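 active = activation factor of 2 or more for CYP2C9 at a 5 µM dose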;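 note: 0 = sulfaphenazole-blocked wells and 1 = vehicle-only wells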
# MRP1 act: MRP-1 activation. AID 799. H69AR cells + doxorubicin, viability rescue, CellTiter-Glo. viability increase, % at 10 µM. 140,000 compounds, 0.61% hits;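 active = viability gain under doxorubicin at or above a set limit, the compound median plus 3 SD, cut at about 4.7% in these data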;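 note: MRP-1 overexpressing cells given doxorubicin 25 µM after compound pretreatment; 18-22 h compound pretreatment then 72 h with doxorubicin before readout; 0% = doxorubicin-only wells and 100% = vehicle-treated cells without doxorubicin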
# CYP2C19 act: activators of human cytochrome P450 2C19 | activation factor at 5 µM | 96,000 tested, under 10 active | recombinant CYP2C19, luciferin-H EGE luminescence; hits give high values; 0 = fully inhibited enzyme, 1 = untreated enzyme;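 active = activation factor of at least 2 at 5 µM in the primary screen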;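 note: 0 = wells with 2.5 mM tranylcypromine and 1 = vehicle-only wells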
# Target sequence (P33261 whole entry, looked up): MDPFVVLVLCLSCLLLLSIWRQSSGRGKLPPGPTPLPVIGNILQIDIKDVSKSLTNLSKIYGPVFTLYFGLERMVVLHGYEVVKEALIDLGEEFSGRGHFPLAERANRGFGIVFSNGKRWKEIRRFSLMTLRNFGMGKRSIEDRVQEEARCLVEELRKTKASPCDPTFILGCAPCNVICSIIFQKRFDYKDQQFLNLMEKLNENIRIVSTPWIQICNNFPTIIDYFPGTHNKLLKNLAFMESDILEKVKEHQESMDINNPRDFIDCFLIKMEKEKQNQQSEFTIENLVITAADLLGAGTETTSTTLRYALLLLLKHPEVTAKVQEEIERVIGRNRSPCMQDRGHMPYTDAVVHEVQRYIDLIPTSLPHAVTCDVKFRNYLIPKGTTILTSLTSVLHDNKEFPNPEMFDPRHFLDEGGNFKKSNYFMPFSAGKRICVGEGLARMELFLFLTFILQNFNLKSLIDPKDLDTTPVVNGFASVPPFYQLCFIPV
# MRP reversal: compounds reversing MRP-mediated drug resistance; H69AR cells + 2 uM doxorubicin, CellTiter-Glo, 72 h; differential viability (reversal), % at 10 µM; 85,000 compounds, 0.04% hits;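 active = viability drop by adding the cancer drug above about 55%, with treated viability meeting a 40% cutoff, limit read from the data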;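 note: viability without doxorubicin minus viability with 2 µM doxorubicin for each compound; larger differential means the compound sensitizes cells more to doxorubicin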
# CYP2C19 inhib: blocks human cytochrome P450 2C19; P33261; 96,000 compounds, 21% hits; CYP2C19 Supersomes, luciferin-H EGE luminescence, 30 min; inhibition, % at 5 µM;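 active = CYP2C19 inhibition above a set limit at 5 µM in the primary screen, cut at about 50% in these data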;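 note: plate controls were negative control wells for no effect and 2.5 mM tranylcypromine positive control for full effect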
# CYP2C9 inhib: human CYP2C9 inhibition; inhibition, % at 5 µM; P11712; 96,000 compounds, 20% hits; CYP2C9 Supersomes, luciferin-H conversion, luminescence;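 active = blocking of liver enzyme CYP2C9 beyond about 50% at 5 µM, limit read from the data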
# Active calls of the source: *; . = no result shown. An excerpt weighted towards active compounds, which were near 21% of everything screened.
SMILES,CYP2C9 act,MRP1 act,CYP2C19 act,MRP reversal,CYP2C19 inhib,CYP2C9 inhib
CCOC(=O)C1CCN(C(=O)CCCOc2ccccc2)CC1,0.9,-3,0.6,23,36,7
Cc1cc(=O)[nH]c(Nc2ccc(C(=O)OC(C)C)cc2)n1,0.7,-2,0.7,-3,26,27
OC(COCCOc1ccc(Br)cc1)CN1CCCCC1 (stereo unspecified),.,-1,.,.,.,.
CC(C)Cn1c(SCC#N)nc2ccccc2c1=O,0.7,0,0.8,4,23,28
O=S(=O)(c1cccc(F)c1)N1CCN(Cc2ccc3c(c2)OCO3)CC1,0.1,0,0.1,18,91*,86*
CNc1nc(-c2ccc(Cl)cc2)cs1,0.8,2,0.4,17,60*,25
CC(=O)NC(Cc1c[nH]c2ccccc12)C(=O)OCC(=O)Nc1cc(C)on1 (stereo unspecified),0.2,-1,0.1,3,87*,84*
CCC(Sc1nc2cc(OC)c(OC)cc2c(=O)n1Cc1ccco1)C(=O)NCCOC (stereo unspecified),0.7,-3,1,-2,4,29
O=C(CSc1nnc(-c2ccccc2)n1Cc1ccccc1)N1CCCC1,1.1,-1,1.1,9,-5,-6
O=C(COC(=O)c1cc(S(=O)(=O)NCc2ccccc2)ccc1O)NCc1ccccc1,0.5,0,0.9,.,8,46
Cc1nc(NC2=NCN(CCc3ccccc3)CN2)nc2c(C)cccc12,.,.,.,3,.,.
Cc1ccc(S(=O)(=O)N2CCN(C(=O)CCN3C(=O)c4ccccc4C3=O)CC2)cc1C,.,0,.,.,.,.
COc1ccc(CNn2c(-c3cccc(C)c3)nc3ccccc3c2=O)cc1OC,0.8,0,0.2,15,81*,22
O=C(CSCc1ccccc1Br)N/N=C/c1ccc2c(c1)OCO2,.,3,.,.,.,.
COCCNc1nnc(SC(C)C(=O)Nc2ccc(-c3nc4ccc(C)cc4s3)cc2)s1 (stereo unspecified),.,-2,.,.,.,.
Cc1cc(C)n(-c2ccc(C(=O)OCC(=O)c3ccc(Br)s3)cc2)n1,0.1,0,0.2,10,77*,90*
Brc1cccc(-c2cnc3n2CCCCC3)c1,0.9,-1,0.2,12,83*,7
O=C(c1ccco1)N1CCN(C(c2ccccc2F)c2nnnn2CC2CCCO2)CC1 (stereo unspecified),0.3,0,0.8,11,24,71*
CCC(C)NC(=O)c1ccccc1NC(=O)CN1C(=O)c2ccccc2S1(=O)=O (stereo unspecified),0.2,0,0.9,1,10,85*
CCC(C)C(NC(=O)OC(C)(C)C)C(=O)NC(C(=O)N1CCCC1C(N)=O)C(C)CC (stereo unspecified),1,-1,1,-5,4,-3
Cc1cc(Nc2c(C)n(C)n(-c3ccccc3)c2=O)n2c(nc3ccccc32)c1C#N,0.6,-2,0.7,10,27,40
C=C(C)CSc1nc2c(cc1C#N)CCC2,0.6,0,0.2,12,80*,45
CC(Sc1nc(-c2ccccc2)cc(C(F)(F)F)n1)C(=O)N1CCCCC1 (stereo unspecified),0.4,-2,0.5,-16,47,58*
CC(C)CCN1CC(O)=C(c2nc3ccccc3[nH]2)C1=N,0.4,-2,0.3,-7,68*,60*
CCc1cccc2c(C#N)cn(CC(=O)NCc3ccco3)c12,0.9,-4,0.5,11,51*,14
SMILES,CYP2C9 act,MRP1 act,CYP2C19 act,MRP reversal,CYP2C19 inhib,CYP2C9 inhib
O=S(=O)(Nc1ccccc1N1CCCCC1)c1ccc(Cl)s1,0.9,-1,0.4,18,57*,12
Cc1cccc(N2CCN(C(=O)n3ccnc3)CC2)c1C,0.1,0,0,-31,100*,86*
O=C1NCCCc2c1oc1cc(Br)c(O)c(Br)c21,1.1,-5,1,-16,1,-7
N/C(=N\OS(=O)(=O)c1ccc(Cl)cc1)c1ccncc1,0.2,-3,0.3,8,68*,81*
COc1ccc(N=C2SC(CC(=O)Nc3ccccc3)C(=O)N2CCc2ccccn2)cc1 (stereo unspecified),.,-1,.,.,.,.
Cc1ccc(C(=O)O)cc1NC(=O)CN1C(=O)C2C3c4ccccc4C(Br)(c4ccccc43)C2C1=O (stereo unspecified),.,-1,.,.,.,.
COC(=O)c1cc2sc(Cl)cc2n1CC(=O)NCCC(C)C,1.1,-2,0.8,11,16,-7
CN(C(=O)COc1ccccc1C(=O)NCCc1ccccc1)c1ccccc1,.,-1,.,.,.,.
